Some test systems named below: DU-145 prostate; K-562 leukemia; MALME-3M melanoma; MDA-MB-231 breast; RXF 393 renal; SF-268 CNS; SF-295 CNS; SF-539 CNS; UACC-257 melanoma; M14 melanoma; HCT-15 colon; HT29 colon; SNB-75 CNS; SNB-19 CNS; U251 CNS; PC-3 prostate; SK-MEL-5 melanoma; UACC-62 melanoma; LOX IMVI melanoma; SK-MEL-28 melanoma.
What all share (assay): NCI-60 one-dose screen, 48 h (100 = growth as untreated, 0 = no growth, -100 = all killed)
Holding throughout (conditions): 10 µM unless noted

Each structure is given as a SMILES string. The panel holds about 83,000 compounds, 20% with a hit somewhere; the sample as a whole holds those more often.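 Plates (96-well) were seeded with cells, treated with compound at one concentration, and incubated for 48 hours before percent growth was determined.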 Unmarked numbers belong to inactive results. Calls of active or inactive are those of the source. The calls were made as follows: active = growth percent below 10; inactive = the rest.

`COc1cc(-c2cc(-c3ccc(N(C)C)cc3)nc(N3CCC(O)CC3)c2C#N)cc(OC)c1OC`: the growth in the experiment with DU-145 prostate was 33%; in the experiment on K-562 leukemia it was 1.74% (active); in the experiment on MALME-3M melanoma, -45.3% (active); in the experiment with MDA-MB-231 breast, -50.9% (active); in the experiment on RXF 393 renal, -5.34% (active); in the experiment with SF-268 CNS it was 22.1%. In addition, the growth with SF-295 CNS is -44.3% (active); in the experiment on SF-539 CNS, -0.969% (active); in the experiment with UACC-257 melanoma it was -51.8% (active); with M14 melanoma it was -69.3% (active); in the experiment with HCT-15 colon, -41.1% (active); in the experiment with HT29 colon, 2.08% (active). The growth in the experiment on SNB-75 CNS was -17.2% (active); in the experiment on SNB-19 CNS, 30.2%; with U251 CNS, 12.9%; in the experiment on PC-3 prostate, 12.7%; in the experiment on SK-MEL-5 melanoma, -99% (active); with UACC-62 melanoma it was -26.8% (active). For the same molecule, the growth with LOX IMVI melanoma is -0.767% (active); with SK-MEL-28 melanoma, -28.7% (active).
With `O=C(CCC(=O)N/N=C/c1ccccc1O)N/N=C/c1ccccc1O`, the growth in the experiment on DU-145 prostate was 48.4%; in the experiment with K-562 leukemia it was 40.4%; in the experiment on MALME-3M melanoma, 62.5%; with MDA-MB-231 breast it was 49%; in the experiment with RXF 393 renal, 58.9%; in the experiment on SF-268 CNS it was 33.2%. Also, the growth was 89.6% in the experiment with SF-295 CNS; 30% in the experiment with SF-539 CNS; 76% in the experiment on UACC-257 melanoma; 36.4% with M14 melanoma; 22.5% in the experiment on HCT-15 colon; 84.1% in the experiment with HT29 colon. Besides, the growth in the experiment on SNB-75 CNS was 78.6%; with SNB-19 CNS, 57.9%; in the experiment with U251 CNS, 26%; in the experiment on PC-3 prostate, 31.1%; in the experiment with SK-MEL-5 melanoma, 36.3%; in the experiment with UACC-62 melanoma it was 24.9%. Also, the results for the growth in the experiment on LOX IMVI melanoma and in the experiment on SK-MEL-28 melanoma were 21% and 45.2%, respectively.
For `COc1cccc(NC(=O)Cn2cc(CN3CCN(c4ccnc5cc(Cl)ccc45)CC3)nn2)c1`, the growth is 104% with DU-145 prostate; 67.4% with K-562 leukemia; 95.6% with MALME-3M melanoma; 73.9% in the experiment on MDA-MB-231 breast; 95% in the experiment on RXF 393 renal; 84.7% in the experiment on SF-268 CNS. Besides, the growth in the experiment on SF-295 CNS was 87.5%; in the experiment on SF-539 CNS, 87.7%; in the experiment with UACC-257 melanoma, 102%; in the experiment with M14 melanoma, 104%; with HCT-15 colon, 89.8%; in the experiment on HT29 colon it was 98%. Moreover, the growth with SNB-75 CNS is 75.5%; with SNB-19 CNS, 88.7%; with U251 CNS, 96.3%; in the experiment on PC-3 prostate, 67.4%; in the experiment on SK-MEL-5 melanoma it was 59.3%; in the experiment with UACC-62 melanoma, 75.8%. In addition, the growth in the experiment with LOX IMVI melanoma is 86.8%; with SK-MEL-28 melanoma it was 102%.
With `O=C1/C(=C/c2ccccc2Br)COc2ccc(O)c(O)c21`, the growth in the experiment with DU-145 prostate is 13%; in the experiment with K-562 leukemia, 9.73% (active); in the experiment on MALME-3M melanoma, -8.51% (active); in the experiment with MDA-MB-231 breast, 0.858% (active); in the experiment on RXF 393 renal, 10.1%; with SF-268 CNS it was 10.9%. For the same molecule, the growth in the experiment with SF-295 CNS was 62.9%; in the experiment on SF-539 CNS it was -25.7% (active); in the experiment with UACC-257 melanoma, 19.7%; with M14 melanoma, 31.5%; in the experiment on HCT-15 colon, -1.56% (active); with HT29 colon, 47.6%. In addition, the growth was 23.2% with SNB-75 CNS; 27% in the experiment on SNB-19 CNS; 4.99% (active) with U251 CNS; 15.6% with PC-3 prostate; 46.9% in the experiment on SK-MEL-5 melanoma; 6.99% (active) in the experiment with UACC-62 melanoma. Besides, the growth in the experiment on LOX IMVI melanoma was -76% (active); in the experiment with SK-MEL-28 melanoma, 42.3%.
In the case of `CCN(C(=O)N1CCN(c2cc3c(cc2F)c(=O)c(C(=O)O)cn3C2CC2)CC1)c1nc(-c2ccc(Cl)cc2)cs1`, the growth in the experiment on DU-145 prostate was 23.5%; in the experiment on K-562 leukemia, 12.7%; with MALME-3M melanoma, 6.66% (active); in the experiment on MDA-MB-231 breast it was -21.5% (active); in the experiment with RXF 393 renal it was 18.2%; with SF-268 CNS, 21.8%. Besides, the growth in the experiment with SF-295 CNS is -0.18% (active); in the experiment on SF-539 CNS it was 11.8%; in the experiment on UACC-257 melanoma, 12.9%; in the experiment on M14 melanoma, 23%; in the experiment on HCT-15 colon, 10.2%; in the experiment with HT29 colon, 5.63% (active). The growth with SNB-75 CNS is 28.9%; with SNB-19 CNS, 15.6%; with U251 CNS, 15.1%; in the experiment on PC-3 prostate, 10.1%; with SK-MEL-5 melanoma, -28.2% (active); with UACC-62 melanoma it was -26.7% (active). In addition, the results for the growth in the experiment on LOX IMVI melanoma and in the experiment with SK-MEL-28 melanoma were 5.32% (active) and 40%, respectively.
For `CCn1cc(C(=O)N/N=C/c2cccs2)c(=O)c2cc(F)c(N3CCNC(C)C3)c(F)c21` (stereo not given), the growth in the experiment on DU-145 prostate was 48.3%; with K-562 leukemia, -39% (active); with MALME-3M melanoma it was -36.7% (active); in the experiment on MDA-MB-231 breast, 41%; with RXF 393 renal, 16.2%; in the experiment with SF-268 CNS it was 79.1%. In addition, the growth in the experiment on SF-295 CNS was 85.3%; in the experiment on SF-539 CNS, 84.2%; in the experiment on UACC-257 melanoma it was 108%; with M14 melanoma it was 49.4%; in the experiment with HCT-15 colon, 25%; in the experiment on HT29 colon it was -76.7% (active). The growth was 88.5% in the experiment on SNB-75 CNS; 73% with SNB-19 CNS; 53.3% in the experiment with U251 CNS; 76.3% in the experiment on PC-3 prostate; 69.8% in the experiment with SK-MEL-5 melanoma; 96.5% with UACC-62 melanoma. The growth is -84.1% (active) in the experiment with LOX IMVI melanoma and 89.9% with SK-MEL-28 melanoma.
On to `Cc1ccc2c(n1)C(=O)c1[nH]c3ccccc3c1C2=O`, for which the growth with DU-145 prostate was -86.1% (active); in the experiment with K-562 leukemia, 44.9%; in the experiment on MALME-3M melanoma, -80.4% (active); in the experiment on MDA-MB-231 breast it was 32.1%; with RXF 393 renal it was 62.7%; with SF-268 CNS, 66.3%. Moreover, the growth is 0.15% (active) in the experiment on SF-295 CNS; 43% in the experiment on SF-539 CNS; 13.7% in the experiment with UACC-257 melanoma; -39.9% (active) with M14 melanoma; 18.8% in the experiment on HCT-15 colon; 26.6% in the experiment on HT29 colon. For the same molecule, the growth in the experiment on SNB-75 CNS is -37.8% (active); with SNB-19 CNS it was 46.9%; with U251 CNS, 40.9%; in the experiment with PC-3 prostate it was 35.3%; in the experiment on SK-MEL-5 melanoma, -94% (active); with UACC-62 melanoma, -64.2% (active). Moreover, the growth is 16.4% in the experiment with LOX IMVI melanoma and 78.6% with SK-MEL-28 melanoma.
Turning to `O=c1oc2c(cnc3ccccc32)cc1-c1ccsc1`, the growth is 104% with DU-145 prostate; 92.8% in the experiment with K-562 leukemia; 101% with MALME-3M melanoma; 101% in the experiment on MDA-MB-231 breast; 105% in the experiment with RXF 393 renal; 94.6% in the experiment with SF-268 CNS. For the same molecule, the growth in the experiment with SF-295 CNS is 103%; in the experiment on SF-539 CNS, 93.4%; in the experiment on UACC-257 melanoma, 101%; with M14 melanoma, 101%; with HCT-15 colon it was 107%; with HT29 colon, 113%. Also, the growth in the experiment on SNB-75 CNS was 89%; in the experiment on SNB-19 CNS, 94.6%; in the experiment on U251 CNS it was 93.3%; with PC-3 prostate, 90.5%; in the experiment with SK-MEL-5 melanoma, 96.8%; in the experiment on UACC-62 melanoma, 94.8%. Besides, the growth with LOX IMVI melanoma is 99.3%; with SK-MEL-28 melanoma, 106%.

(Values after PubChem BioAssay (NCI).)
